# Measurements reported in PubChem BioAssay (NCI).
# The panel holds about 83,000 compounds, 20% with a hit somewhere; the sample as a whole holds those more often.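 Assay: single dose, 48 h. Readout: percent growth (0 = no net growth; negative = cell death). Active: <10.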 A number with no mark means an inactive call. Calls of active or inactive are those of the source.
# System: COLO 205 colon
# Assay: NCI-60 one-dose screen, 48 h (100 = growth as untreated, 0 = no growth, -100 = all killed)
# Conditions: 10 µM
row,Compound,growth
1,COc1cccc(-c2nc3sccn3c2-c2cccc(S(C)(=O)=O)c2)c1,114%
2,COc1cc(-c2nn(-c3cccc(NC(=O)CCN4CCN(Cc5ccccc5)CC4)c3)cc2-c2ccncc2)ccc1Cl,-50.9% (active)
3,O=C(O)c1cc([N+](=O)[O-])ccc1Oc1ccccc1,104%
4,CCN(CC)CCCC(C)N=C(C1=C(C(=NC(C)CCCN(CC)CC)c2cccc(OC)c2)C(=O)NC1=O)c1cccc(OC)c1 (configuration not stated),-89.9% (active)
5,O=[N+]([O-])c1cc(Cl)cc(Cl)c1O,108%
6,O=C(CN1CCN(C(=O)c2ccccc2)CC1)Nc1ccccc1SCc1ccccc1,82.3%
7,CC(=O)Oc1cc(OC(C)=O)c2ccccc2c1OC(C)=O,92.9%
8,CCOC(=O)c1cc(C(=O)c2ccc(F)cc2F)n2ccccc12,110%
9,CN1CCN(CCCn2c(=O)c3sc4ncccc4c3n3nnc(-c4ccccc4)c23)CC1,-96.5% (active)
10,O=C(CCl)Nc1ccc(Cc2ccc(NC(=O)CCl)cc2)cc1,-56.1% (active)
11,COc1cc(/C=C2\CCCC3=C2N=C2SC(C)=CN2C3c2cc(OC)c(OC)c(OC)c2)cc(OC)c1OC (configuration not stated),-71% (active)
12,Oc1cccc(-c2nc3sccn3c2-c2ccncn2)c1,32.1%
